Drawing on ChEMBL document CHEMBL5724796, “Tm Shift (DSF) assay results for EUbOPEN Chemogenomics Library” (2024), this text covers ΔTm for 14 compounds.

Details in all cases: Compound concentration 20.0 uM
Test [1] has as its target Tyrosine-protein kinase ABL1 (Homo sapiens) (UniProt P00519).
In test [2] the target is Bromodomain-containing protein 4 (Homo sapiens) (UniProt O60885).
The target of test [3] is Cyclin-dependent kinase 2 (Homo sapiens) (UniProt P24941).
The target of test [4] is Casein kinase I isoform delta (Homo sapiens) (UniProt P48730).
Test [5] deals with Glycogen synthase kinase-3 beta (Homo sapiens) (UniProt P49841).
Test [6] deals with Mitogen-activated protein kinase 1 (Homo sapiens) (UniProt P28482).
The target of test [7] is T1, Aurora kinase A (Homo sapiens) (UniProt O14965).
T1 sequence (whole entry): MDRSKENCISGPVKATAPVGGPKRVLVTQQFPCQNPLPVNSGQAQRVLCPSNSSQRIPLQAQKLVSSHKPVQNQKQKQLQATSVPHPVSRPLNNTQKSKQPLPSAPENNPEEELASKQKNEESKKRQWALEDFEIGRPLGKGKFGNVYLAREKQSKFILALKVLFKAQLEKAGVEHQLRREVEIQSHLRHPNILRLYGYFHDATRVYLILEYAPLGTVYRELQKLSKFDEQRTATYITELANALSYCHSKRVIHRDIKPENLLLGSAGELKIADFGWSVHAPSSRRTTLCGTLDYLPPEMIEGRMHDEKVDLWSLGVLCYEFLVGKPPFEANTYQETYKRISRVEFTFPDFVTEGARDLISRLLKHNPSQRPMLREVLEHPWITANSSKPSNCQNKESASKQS

For test [8], the target named is T2, Transcription intermediary factor 1-alpha (Homo sapiens) (UniProt O15164).
T2 sequence (whole entry): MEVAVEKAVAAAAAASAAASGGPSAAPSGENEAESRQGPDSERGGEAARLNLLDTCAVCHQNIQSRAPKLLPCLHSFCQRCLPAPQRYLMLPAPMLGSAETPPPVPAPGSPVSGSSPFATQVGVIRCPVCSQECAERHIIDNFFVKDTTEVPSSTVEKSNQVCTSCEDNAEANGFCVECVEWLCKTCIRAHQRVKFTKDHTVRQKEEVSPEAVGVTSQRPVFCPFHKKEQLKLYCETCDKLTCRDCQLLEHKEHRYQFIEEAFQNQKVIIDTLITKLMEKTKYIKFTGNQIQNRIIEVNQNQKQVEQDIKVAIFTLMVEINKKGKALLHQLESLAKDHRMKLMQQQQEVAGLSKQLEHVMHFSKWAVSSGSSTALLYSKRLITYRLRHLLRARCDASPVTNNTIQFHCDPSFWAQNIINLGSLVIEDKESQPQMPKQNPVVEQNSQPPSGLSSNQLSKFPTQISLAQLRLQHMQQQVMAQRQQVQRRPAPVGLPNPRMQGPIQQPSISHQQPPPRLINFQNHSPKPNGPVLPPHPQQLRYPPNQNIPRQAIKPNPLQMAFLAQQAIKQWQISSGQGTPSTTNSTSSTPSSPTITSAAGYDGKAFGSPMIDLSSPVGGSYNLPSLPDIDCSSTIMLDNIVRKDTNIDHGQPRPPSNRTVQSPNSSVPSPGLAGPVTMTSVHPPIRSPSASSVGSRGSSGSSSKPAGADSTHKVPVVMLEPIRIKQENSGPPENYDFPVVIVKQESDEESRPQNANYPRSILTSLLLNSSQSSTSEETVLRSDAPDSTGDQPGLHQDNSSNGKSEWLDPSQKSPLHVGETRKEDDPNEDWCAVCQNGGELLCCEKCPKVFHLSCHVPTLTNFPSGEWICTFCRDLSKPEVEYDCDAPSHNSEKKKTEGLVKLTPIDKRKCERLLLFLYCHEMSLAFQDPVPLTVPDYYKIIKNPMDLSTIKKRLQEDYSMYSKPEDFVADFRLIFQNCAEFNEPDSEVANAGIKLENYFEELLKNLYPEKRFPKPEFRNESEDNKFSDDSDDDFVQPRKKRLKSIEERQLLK

Structures are written as SMILES. Values joined by “and” are separate entries in the source; they are usually repeats but may differ in a detail not shown here. Equal entries are not always repeated. Residues, ends and D or L forms follow the SMILES beside them.

Glycogen synthase kinase-3 beta (Homo sapiens), sequence (P49841 whole entry, looked up): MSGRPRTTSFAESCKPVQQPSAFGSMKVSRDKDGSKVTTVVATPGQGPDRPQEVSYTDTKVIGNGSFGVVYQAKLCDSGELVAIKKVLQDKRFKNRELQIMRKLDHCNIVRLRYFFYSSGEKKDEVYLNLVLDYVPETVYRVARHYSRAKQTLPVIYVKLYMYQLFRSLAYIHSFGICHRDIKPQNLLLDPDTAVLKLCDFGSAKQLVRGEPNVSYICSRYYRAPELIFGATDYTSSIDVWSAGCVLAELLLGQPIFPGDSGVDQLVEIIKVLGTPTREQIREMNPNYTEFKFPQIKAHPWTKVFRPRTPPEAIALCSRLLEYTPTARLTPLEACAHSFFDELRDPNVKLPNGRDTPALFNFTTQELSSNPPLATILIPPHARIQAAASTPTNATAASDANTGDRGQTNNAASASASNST
Mitogen-activated protein kinase 1 (Homo sapiens), sequence (P28482 whole entry): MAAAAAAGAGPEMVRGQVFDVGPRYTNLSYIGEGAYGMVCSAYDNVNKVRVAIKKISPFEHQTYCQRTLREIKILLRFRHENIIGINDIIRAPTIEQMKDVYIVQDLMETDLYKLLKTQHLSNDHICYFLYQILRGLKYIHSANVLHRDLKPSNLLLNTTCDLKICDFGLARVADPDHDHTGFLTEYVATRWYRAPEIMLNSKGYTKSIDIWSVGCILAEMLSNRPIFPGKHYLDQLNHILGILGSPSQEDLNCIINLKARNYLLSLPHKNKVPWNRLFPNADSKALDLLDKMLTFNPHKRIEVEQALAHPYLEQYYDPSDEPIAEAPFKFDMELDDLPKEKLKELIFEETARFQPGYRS
Casein kinase I isoform delta (Homo sapiens), sequence (P48730 whole entry, looked up, canonical isoform): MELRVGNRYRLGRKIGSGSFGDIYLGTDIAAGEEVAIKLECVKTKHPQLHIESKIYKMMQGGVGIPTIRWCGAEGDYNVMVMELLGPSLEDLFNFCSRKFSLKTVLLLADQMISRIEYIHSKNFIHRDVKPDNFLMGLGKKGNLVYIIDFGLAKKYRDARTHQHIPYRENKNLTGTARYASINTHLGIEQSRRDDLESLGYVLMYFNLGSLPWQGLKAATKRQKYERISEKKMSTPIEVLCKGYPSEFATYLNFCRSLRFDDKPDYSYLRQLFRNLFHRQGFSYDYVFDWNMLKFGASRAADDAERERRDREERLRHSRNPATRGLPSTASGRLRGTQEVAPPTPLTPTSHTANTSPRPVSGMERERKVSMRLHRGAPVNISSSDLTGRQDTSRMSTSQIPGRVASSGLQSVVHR
Tyrosine-protein kinase ABL1 (Homo sapiens), sequence (P00519 whole entry): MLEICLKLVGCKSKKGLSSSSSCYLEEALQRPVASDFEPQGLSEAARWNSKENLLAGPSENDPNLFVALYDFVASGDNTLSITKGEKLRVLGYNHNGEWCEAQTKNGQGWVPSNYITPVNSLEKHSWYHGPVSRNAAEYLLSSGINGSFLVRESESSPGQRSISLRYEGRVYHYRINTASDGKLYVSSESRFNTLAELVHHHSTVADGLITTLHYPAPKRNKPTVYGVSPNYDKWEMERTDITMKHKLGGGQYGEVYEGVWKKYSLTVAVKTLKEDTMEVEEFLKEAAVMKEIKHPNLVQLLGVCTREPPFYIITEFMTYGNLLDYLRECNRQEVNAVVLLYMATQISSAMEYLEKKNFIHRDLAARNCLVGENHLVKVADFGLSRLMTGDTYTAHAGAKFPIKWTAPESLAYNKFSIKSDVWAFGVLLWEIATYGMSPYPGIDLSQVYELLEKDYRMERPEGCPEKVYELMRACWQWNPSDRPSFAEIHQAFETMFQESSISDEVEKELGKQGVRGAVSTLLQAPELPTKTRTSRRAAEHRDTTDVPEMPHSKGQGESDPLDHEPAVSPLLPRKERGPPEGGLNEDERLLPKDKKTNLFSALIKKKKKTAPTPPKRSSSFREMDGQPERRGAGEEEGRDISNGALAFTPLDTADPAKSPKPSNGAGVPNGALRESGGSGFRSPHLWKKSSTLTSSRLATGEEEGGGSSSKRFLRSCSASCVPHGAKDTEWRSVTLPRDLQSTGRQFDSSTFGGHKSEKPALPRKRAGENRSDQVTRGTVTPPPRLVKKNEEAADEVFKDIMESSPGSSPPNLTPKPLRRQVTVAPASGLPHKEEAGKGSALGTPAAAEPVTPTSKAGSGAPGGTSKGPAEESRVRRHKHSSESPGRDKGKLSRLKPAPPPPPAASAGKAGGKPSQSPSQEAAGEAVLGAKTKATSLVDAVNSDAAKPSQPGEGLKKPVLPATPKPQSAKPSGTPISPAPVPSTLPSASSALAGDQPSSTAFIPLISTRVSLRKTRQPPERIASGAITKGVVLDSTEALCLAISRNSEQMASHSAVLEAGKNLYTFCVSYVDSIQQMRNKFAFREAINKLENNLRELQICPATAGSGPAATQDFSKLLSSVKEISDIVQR

Take `N[C@@H](CCCCNC(=O)OCc1ccc([N+](=O)[O-])cc1)C(=O)N1CCCC1`: the ΔTm in test [1] is 0.09 °C; in test [2], -2.69 °C; in test [3], 0.15 °C; in test [4] it was -0.16 °C; in test [5] it was -0.58 °C; in test [6], 0.13 °C. For the same compound, the ΔTm is -1.1 °C in test [7] and -0.07 °C in test [8].

Consider `CS(=O)(=O)c1ccc(Oc2cc(F)cc(C#N)c2)c2c1[C@H](O)[C@H](F)[C@@H]2F`, for which the ΔTm is 0.05 °C in test [1]; 2.78 °C in test [2]; 0.17 °C in test [3]; -0.33 °C in test [4]; -0.61 °C in test [5]; 0.64 °C in test [6]. Further, the ΔTm in test [7] is -2.09 °C; in test [8], 1.99 °C.

Take `CC(=O)N[C@@H](Cc1ccc(O)cc1)C(=O)N[C@H](C(=O)N[C@@H](C)C(=O)N[C@H](C=O)CC(=O)O)C(C)C`: the ΔTm is 0.25 °C in test [1]; -2.08 °C in test [2]; 0.16 °C in test [3]; 0.05 °C in test [4]; -0.9 °C in test [5]; -0.12 °C in test [6]. For the same compound, the ΔTm was -1.08 °C in test [7] and -0.33 °C in test [8].

On to `Cc1cc2cc(NS(=O)(=O)c3ccc(C#N)cc3)ccc2n(C)c1=O`, for which the ΔTm is 0.57 °C in test [1]; -0.91 °C in test [2]; 0.09 °C in test [3]; 0.09 °C in test [4]; 0.03 °C in test [5]; -3 °C in test [6]. For the same compound, the values for the ΔTm in test [7] and in test [8] were -1.09 °C and 0.17 °C, respectively.

As to `COc1ccc(Cc2nc(O)c3c(C)nc([C@@H](CCCc4ccccc4)[C@@H](C)O)n3n2)cc1OC`, the shift in melting temperature (ΔTm) was -0.12 °C in test [1]; -2.72 °C in test [2]; 0 °C in test [3]; -0.14 °C in test [4]; 1.15 °C in test [5]; 0.16 °C in test [6]. In addition, the ΔTm in test [7] was -1.36 °C; in test [8] it was -0.56 °C.

Turning to `O=C(NCCCc1ccccc1)c1cccc(-c2cc(O)c3ncccc3c2)c1`, the ΔTm was 0.62 °C in test [1]; -0.53 °C in test [2]; 0.91 °C in test [3]; 0.06 °C in test [4]; 0.84 °C in test [5]; 0.32 °C in test [6]. For the same compound, the figures for the ΔTm in test [7] and in test [8] were -0.61 °C and 0.72 °C, respectively.

Take `NC(=O)c1cnc(N[C@@H]2CCCC[C@@H]2N)nc1Nc1cccc(-n2nccn2)c1`: the ΔTm is 3.49 °C in test [1]; -1.09 °C in test [2]; 5.92 °C in test [3]; 6.3 °C in test [4]; 5.98 °C in test [5]; 4.33 °C in test [6]. Further, the ΔTm in test [7] worked out at 2.17 °C; in test [8] it was 0.1 °C.

Regarding `CCN(CC)S(=O)(=O)c1cc(Nc2nccc(-c3ccnc(-c4ccc(NC(=O)NC)cc4)c3)n2)ccc1Cl`, the thermal shift (ΔTm) came to 15.6 °C in test [1]; 0 °C in test [2]; 0 °C in test [3]; 0.81 °C in test [4]; 24.1 °C in test [5]; 0 °C in test [6]. The ΔTm in test [7] and in test [8] was 0 °C in each case.

Consider `O=C(C1CC1)N1CC[C@@H](Cc2n[nH]c(=O)n2-c2ccc(-c3ccc4occc4c3)cc2)C1`, for which the ΔTm in test [1] was 0.72 °C and 0.71 °C; in test [2], -1.91 °C and -3.51 °C; in test [3], -0.31 °C and -0.16 °C; in test [4], 0.35 °C and -0.18 °C; in test [5] it was -0.54 °C and 0.29 °C; in test [6], 0.34 °C and 0.05 °C. The ΔTm was -4.5 °C and -1.89 °C in test [7]; -1.14 °C and -0.89 °C in test [8].

On to `CC(=O)N[C@@H](CC(C)C)C(=O)N[C@@H](CCC(=O)O)C(=O)N[C@@H](Cc1cnc[nH]1)C(=O)N[C@H](C=O)CC(=O)O` (Ac-LEHD-aldehyde), for which the ΔTm was 0.07 °C in test [1]; -2.66 °C in test [2]; 0.05 °C in test [3]; 0.09 °C in test [4]; -0.79 °C in test [5]; -0.4 °C in test [6]. Further, the figures for the ΔTm in test [7] and in test [8] were -1.34 °C and -0.81 °C, respectively.

In the case of `CN(C(=O)CCCOc1ccc2[nH]c(=O)ccc2c1)C1CCCCC1`, the ΔTm in test [1] is 0.63 °C; in test [2], -1.68 °C; in test [3], 0.09 °C; in test [4] it was -0.15 °C; in test [5] it was 0.07 °C; in test [6] it was 0.58 °C. The ΔTm is -2.27 °C in test [7] and -2.36 °C in test [8].

For the compound `Cc1noc2c1-c1ccccc1C(c1ccc(Cl)cc1)=N[C@H]2CC(N)=O`, the ΔTm was 0.53 °C in test [1]; 8.17 °C in test [2]; 0.94 °C in test [3]; 0.05 °C in test [4]; -0.25 °C in test [5]; 0.12 °C in test [6]. For the same compound, the ΔTm is -2.42 °C in test [7] and -0.29 °C in test [8].

With `N#Cc1ccc(-c2c3n(c4cccnc24)CCN(C2CC2)C3=O)cc1F`, the ΔTm in test [1] is 0.62 °C; in test [2], -3.17 °C; in test [3], 0.14 °C; in test [4], -0.26 °C; in test [5], 1.8 °C; in test [6] it was 0.04 °C. Moreover, the ΔTm in test [7] was -2.3 °C; in test [8], 0.73 °C.

As to `CC(C)c1ccc(-c2cc(=O)c3ccccc3o2)cc1`, the ΔTm in test [1] was 1.37 °C; in test [2], -0.23 °C; in test [3], -0.03 °C; in test [4], 0.58 °C; in test [5], 0 °C; in test [6], 0.37 °C. Also, the ΔTm in test [7] was -1.77 °C; in test [8] it was -0.62 °C.
